# Screening data (PubChem)
# Hits are enriched below; roughly 1.5% of the tested compounds scored in any of these assays.
# cardiac RTF act – increases calcium sensitivity of human cardiac regulated thin filaments; P19429+P45379; IANBD-labeled TnC RTF fluorescence at EC20 calcium; 0% EC20 calcium, 100% full calcium; activation, % at 7.2 µM; 340,000 compounds, 0.24% hits; AID 493008;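 active = activation above the mean over all tested compounds plus 3 SD, cut at about 30% in these data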;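 also: rise in fluorescence read as greater calcium sensitivity of cardiac thin filaments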
# IDE act – activators of human insulin-degrading enzyme in cells. P14735. HEK cells, FAbeta-B cleavage, fluorescence polarization; 0% vehicle, 100% cell-free pure enzyme wells. activation, % at 5.96 µM. 340,000 compounds, 0.073% hits. AID 493087;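 active = activation above the mean of all tested compounds plus 3 SD, set per screening campaign, cut at about 17% in these data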
# Target sequence (P14735 whole entry, looked up): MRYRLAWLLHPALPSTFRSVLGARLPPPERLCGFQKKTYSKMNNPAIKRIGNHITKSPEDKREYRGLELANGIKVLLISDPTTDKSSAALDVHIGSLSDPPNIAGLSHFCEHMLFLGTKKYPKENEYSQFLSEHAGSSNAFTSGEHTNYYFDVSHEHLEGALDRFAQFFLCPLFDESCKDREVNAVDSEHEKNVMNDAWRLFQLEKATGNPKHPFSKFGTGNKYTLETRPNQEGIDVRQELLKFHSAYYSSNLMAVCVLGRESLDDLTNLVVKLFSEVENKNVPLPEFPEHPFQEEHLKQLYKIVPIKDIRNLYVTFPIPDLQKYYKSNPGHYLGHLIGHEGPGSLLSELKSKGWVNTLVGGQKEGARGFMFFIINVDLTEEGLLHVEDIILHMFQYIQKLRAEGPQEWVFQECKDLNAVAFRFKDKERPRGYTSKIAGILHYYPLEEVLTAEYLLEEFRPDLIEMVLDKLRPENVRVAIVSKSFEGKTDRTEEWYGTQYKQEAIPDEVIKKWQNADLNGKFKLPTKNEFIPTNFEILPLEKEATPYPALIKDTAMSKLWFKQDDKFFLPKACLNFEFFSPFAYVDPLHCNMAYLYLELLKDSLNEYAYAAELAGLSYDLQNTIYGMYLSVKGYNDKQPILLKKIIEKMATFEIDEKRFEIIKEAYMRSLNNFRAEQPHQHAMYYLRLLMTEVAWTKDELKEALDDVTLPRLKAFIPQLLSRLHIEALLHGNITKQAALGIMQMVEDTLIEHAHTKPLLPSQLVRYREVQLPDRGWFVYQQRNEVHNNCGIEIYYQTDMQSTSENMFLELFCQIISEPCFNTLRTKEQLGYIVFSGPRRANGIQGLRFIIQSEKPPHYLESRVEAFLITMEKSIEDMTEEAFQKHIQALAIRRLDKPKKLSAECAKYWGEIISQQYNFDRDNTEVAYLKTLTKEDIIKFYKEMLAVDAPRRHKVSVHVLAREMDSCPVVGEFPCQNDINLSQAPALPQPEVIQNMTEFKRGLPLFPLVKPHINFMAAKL
# RTF Ca sens inh – cardiac RTF calcium desensitization. inhibition, % at 7.15 µM. IANBD-labeled cardiac RTF, Ca2+ fluorescence. 340,000 compounds, 0.12% hits. AID 493244. P19429+P45379;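 active = inhibition above the mean inhibition of all tested compounds plus 3 SD, cut at about 17% in these data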;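 also: assay run at fixed EC70 calcium of 1.6 mM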
# TPT1 inhibitor – C. albicans TPT1 enzyme inhibition; 300,000 compounds, 0.81% hits; recombinant caTPT1, FP RNA substrate dephosphorylation; inhibition, % at 5 µM;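 active = inhibition above the mean of all tested compounds plus 3 SD, set per screening campaign, cut at about 24% in these data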
# CRFR2-BP ag – agonists of human CRF-binding protein/CRF-R2 receptor complex; HEK293 CRF-R2/CRF-BP, calcium dye fluorescence (FLIPR); percent of saturating CRF peptide response; activation, % at 13.2 µM; 350,000 compounds, 0.46% hits; AID 588473;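 active = activation of at least 50%, plus an integration ratio under a set limit after plate pattern correction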
# IDE inh – cellular human IDE inhibition; inhibition, % at 5.59 µM; HEK cells, FAbetaB cleavage, fluorescence polarization; 320,000 compounds, 0.41% hits;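 active = percent inhibition above the average of all tested compounds plus 3 SD, set per screening campaign, cut at about 16% in these data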;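 also: IDE supplied by intact live HEK cells; FP after avidin binding of uncleaved biotin substrate so inhibition keeps polarization high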
# RTF Ca inh conf – cardiac RTF calcium sensitivity inhibition, confirmation; shares compounds with RTF Ca sens inh; reconstituted cardiac thin filaments, calcium sensitivity fluorescence; inhibition, % at 7.15 µM; 360 compounds, 8% hits; in the data active = inhibition above about 18%
# Hits are given with their value; – = inactive; · = no result shown.
SMILES,cardiac RTF act,IDE act,RTF Ca sens inh,TPT1 inhibitor,CRFR2-BP ag,IDE inh,RTF Ca inh conf
CCC(=O)Nc1sc2c(c1C(N)=O)CCN(Cc1ccccc1)C2,–,–,–,–,–,–,·
CC1(C)CC(=O)C=C(c2cccc(O)c2)C1=O,–,–,–,·,–,–,·
Cc1ccc(/C=C2\SC(=S)N(CCCC(=O)Nc3ccccn3)C2=O)cc1,–,–,–,–,–,–,·
NS(=O)(=O)c1cc(C(=O)O)cc(N2CCCC2)c1Oc1ccccc1,–,–,18.7,–,–,–,–
COc1cc(CC(=O)N(CC(C)C)C2CCS(=O)(=O)C2)cc(OC)c1OC (stereo not given),–,–,–,·,–,–,·
O=S(=O)(O)c1cccc2c(N=Nc3ccc(O)c4ncccc34)cccc12,–,36.4,36.8,–,–,–,–
Cn1c(SCC(=O)N2c3ccccc3Sc3ccccc32)nc2ccccc21,–,–,18.9,–,–,–,–
O=[N+]([O-])/C=C/c1cn(Cc2ccccc2)c2ccccc12,–,–,–,–,–,–,·
O=C(O)c1ccc2c(c1)[C@@H]1C=CC[C@@H]1[C@H](c1ccccn1)N2,–,–,86.1,–,–,–,21.9
O=C(N/N=C/c1cccc(F)c1)c1cc(-c2ccco2)nc2ccccc12,–,–,17.1,–,–,–,–
CCN1/C(=C/c2ccc3ccccc3[n+]2CC)C=Cc2ccccc21,–,–,17.4,–,–,–,–
COc1ccccc1CNC(=O)CSc1nnc2c(n1)[nH]c1ccc(F)cc12,–,–,–,–,–,–,·
CC1CCCCN1C(=O)Cn1cnc2cc([N+](=O)[O-])ccc2c1=O (stereo not given),–,–,18.2,–,–,–,–
COc1ccc2ccc(=O)oc2c1CC(=O)C(C)C,–,–,–,·,–,–,·
c1coc(CNC2CCCCCCC2)c1,–,–,18.2,–,–,–,–
COCCNc1oc(/C=C/c2ccccc2OC)nc1S(=O)(=O)c1ccccc1,–,–,18.1,–,–,–,–
CCn1c(=O)cc(SCC(=O)Nc2cccc(C)n2)c2ccccc21,–,–,18.2,–,–,–,–
O=C(c1ccco1)N1CCN(c2ncnc3c2[nH]c2ccc(Br)cc23)CC1,–,–,–,·,–,·,·
Cc1ccc2nc(NC(=O)COC(=O)CSc3nc(C)cc(C)n3)sc2c1,–,–,19.2,–,–,–,–
CC(=O)N[C@@H](Cc1c[nH]c2ccccc12)C(=O)NCc1ccccc1,–,–,–,–,–,–,·
c1ccc(-c2noc(C34CC5CC(CC(C5)C3)C4)n2)nc1,–,–,18.4,–,–,–,–
O=C(CSc1nc(-c2ccccc2)nc2c1Cc1ccccc1O2)Nc1ccc(C(=O)O)cc1,–,–,20.4,·,–,·,–
CCc1ccc(C#CC2=CC(=O)CC(C)(C)C2)cc1,·,·,·,·,–,·,·
OCCCCNCc1ccc(OCc2ccc(Cl)cc2)cc1,–,–,17.0,–,–,–,–
CC(=O)Nc1sc2c(c1C#N)CCN(Cc1ccccc1)C2,–,–,–,–,–,–,·
SMILES,cardiac RTF act,IDE act,RTF Ca sens inh,TPT1 inhibitor,CRFR2-BP ag,IDE inh,RTF Ca inh conf
CC(C)C(=O)Nc1sc2c(c1C(N)=O)CCN(Cc1ccccc1)C2,–,–,–,–,–,–,·
C=CCNC(=S)Nc1cccc2ccccc12,–,–,19.6,–,–,–,–
Cc1ccc(S(=O)(=O)/N=C2/NC(=O)/C(=C/c3ccc(Br)o3)S2)cc1,–,–,–,–,–,–,·
O=C(CNCC1CCCCC1)Nc1ccc(OC(F)(F)F)cc1,–,–,–,–,–,–,·
CC(c1ccon1)N(C)Cc1cn(Cc2ccccc2)nc1-c1ccc2c(c1)OCO2 (stereo not given),–,–,–,–,–,–,·
COc1ccccc1N(CCC#N)C(=O)COC(=O)CCC(=O)c1ccc(F)cc1,–,–,–,·,–,–,·
CC1(C)CCCN(C(=O)c2coc(=O)c(Br)c2)C1,–,–,21.5,·,–,·,–
CN(C)S(=O)(=O)c1cccc(NC(=O)CN2C(=O)NC(Cc3ccccc3)C2=O)c1 (stereo not given),–,–,–,·,–,–,·
O=C(COC(=O)C1CCC1)NCc1ccccc1,–,–,–,–,–,–,·
CC(=O)C1=C(C)NC(SCC(=O)c2ccc(F)cc2)=C(C#N)C1CC(C)C (stereo not given),–,–,18.8,–,–,–,–
O=C(N/N=C/c1cn(Cc2cccc(F)c2)c2ccccc12)c1cc(O)cc(O)c1,–,–,20.6,·,–,·,–
O=C(COc1ccc(S(=O)(=O)N2CCOCC2)cc1)N1CCc2ccccc2C1,–,–,–,–,–,–,·
Cc1ccc(/C=N/NC(=O)CNC(=O)COc2ccc(Cl)cc2)o1,–,–,18.2,–,–,–,–
Cc1cccc(NC(=O)CSc2ccc3nnc(-c4cccnc4)n3n2)c1,–,–,–,–,–,–,·
CCOC(=O)c1c(C=O)c(C)n(Cc2ccccc2Cl)c1C,–,–,17.7,–,–,–,–
C#CCOCCOCCOCCNc1nc(N2CCN(C(=O)CCCCCCCCCCNC(=O)[C@H](CO)n3cc(CCCCCN)nn3)CC2)nc(N2CCN(C(=O)CCCCCCCCCCNC(=O)[C@H](CCCN=C(N)N)n3cc(C[C@@H](C)CC)nn3)CC2)n1,·,·,·,–,·,–,·
COc1cc(C(=O)OCC(=O)Nc2cc(S(=O)(=O)N3CCOCC3)ccc2C)ccc1OCC(C)C,–,–,–,–,–,–,·
CC(=O)Nc1ccc(S(=O)(=O)N2CCCC(C(=O)N3CCN(c4ccccc4)CC3)C2)cc1 (stereo not given),–,–,–,–,–,–,·
CCc1cc(C(=O)N/N=C/c2ccc(OC)cc2)c2ccccc2n1,–,–,18.5,–,–,–,–
c1ccc(-n2ncc3c(NCc4ccco4)ncnc32)cc1,–,–,–,–,–,–,·
CCCCN1/C(=C/c2cccc[n+]2C)Sc2cc(NC(C)=O)ccc21,–,–,–,–,–,–,·
Cc1ccc2nc(CSc3nnc(Cc4cccs4)n3C3CCCCC3)cc(=O)n2c1,–,–,–,–,–,–,·
COc1ccc(NC(=O)CSc2ccc3c(c2)OCCO3)cc1,–,–,–,·,–,–,·
O=C(O)Cc1c[nH]c2ccc(O)cc12,–,–,17.5,–,–,–,–
Cc1cc(NC(=O)CN2CCN(c3ncccn3)CC2)no1,–,–,21.0,–,–,–,–
COc1ccc(OCC(O)CNS(=O)(=O)c2cccs2)cc1 (stereo not given),–,–,–,–,–,–,·
COC(=O)[C@]1(CC(C)C)N[C@H](c2ccc(-c3ccc(F)cc3)cc2)[C@@H]2C(=O)N(C)C(=O)[C@@H]21,–,–,–,–,–,–,·
COc1cccc(/C=C2\CCCCC2=O)c1,–,–,–,–,–,–,·
COc1cc2c(ccc3cc(OC)c(OC)c(O)c32)cc1O,–,–,26.3,–,–,–,–
